# Test results from the supplement of paper PMC8728848.
# This excerpt belongs to a sample that is enriched for the strongest signals.
# Key:
# Assay in all cases: glycan array binding signal (z-score within array); higher = stronger binding
# Settings in all cases: glycan notation: IUPAC condensed, linker removed; mutation: F63H
# [1] = molecular target: Neu5Ac(a2-6)Gal(b1-4)GlcNAc(b1-3)Gal(b1-4)GlcNAc(b1-2)Man(a1-3)[Neu5Ac(a2-6)Gal(b1-4)GlcNAc(b1-3)Gal(b1-4)GlcNAc(b1-2)Man(a1-6)]GalNAc
# Outline: (§1)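 Glycan array binding is given as a within-array Z-score, which can be read as non-binding when negative. The arrays, 3228 of them, came from the Consortium for Functional Glycomics database and were retained only where the protein sequence was available. Z-scores were averaged across arrays of the same protein sequence at different concentrations or buffers and across linkers.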
# [2] = molecular target: Neu5Ac(a2-6)Gal(b1-4)GlcNAc(b1-6)[Gal(b1-3)]GalNAc
# Outline: as §1
# Neu5Gc(a2-3)Gal(b1-4)Glc = molecular target: Neu5Gc(a2-3)Gal(b1-4)Glc
# Outline: as §1
# [3] = molecular target: Neu5Gc(a2-3)Gal(b1-4)[Fuc(a1-3)]GlcNAc
# Outline: as §1
binder,measurement,setting,value
"AAL (Agrocybe aegerita), Q6WY08 (protein) MQGVNIYNISAGTSVDLAAPVTTGDIVTFFSSALNLNAGAGNPNNTTLNLFAENGAYLLHIAHRLQENVIIFNSRQPDGPWLVEQRVSDVANQFAGIDGKAMVTVFDHGDKYQVVINEKTVIQYTKQISGLTLSLSYNATEETSIFSTVVEAVTYTGLALEHHHHHH",glycan array binding signal (z-score),[1],-0.58
same,glycan array binding signal (z-score),[2],0.137
same,glycan array binding signal (z-score),Neu5Gc(a2-3)Gal(b1-4)Glc,1.34
same,glycan array binding signal (z-score),[3],0.023
